About 2,000 (36%) of roughly 5,500 compounds were called active. Another 18% or so got no clear call; they are omitted. Rule as the data show it: active = normalized growth mostly below about 0.91 (no sharp cut-off); inconclusive = no clear call, values can overlap the other calls; inactive = mostly above about 0.92. Some of the results follow.
Assay: chemical genetic growth profiling, strain panel (AID 1159580);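 also: tested at 20 µM; growth read once vehicle control cultures reached saturation at 30 °C; 1 = growth at the plate median or of vehicle wells; lower values mean less growth of the strain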
Conditions: S. cerevisiae deletion strains, growth OD

Measured: normalized growth

CCOC(=O)c1ccc2oc3ccc(O)cc3c(=O)c2c1
inactive: locus YAL013W, strain DEP1, stronger effect = lower value 0.948 | locus YBR229C, strain ROT2, stronger effect = lower value 0.982 | locus YDL101C, strain DUN1, stronger effect = lower value 0.982 | locus YDL134C, strain PPH21, stronger effect = lower value 1 | locus YDR150W, strain NUM1, stronger effect = lower value 0.973 | locus YEL061C, strain CIN8, stronger effect = lower value 0.97 | locus YGR078C, strain PAC10, stronger effect = lower value 1 | locus YHR030C, strain SLT2, stronger effect = lower value 0.826 | locus YHR087W, strain rtc3, stronger effect = lower value 0.937 | locus YJL187C, strain SWE1, stronger effect = lower value 0.956 | locus YJR043C, strain POL32, stronger effect = lower value 0.977 | locus YJR075W, strain HOC1, stronger effect = lower value 1.01 | locus YKL190W, strain CNB1, stronger effect = lower value 0.979 | locus YLR039C, strain RIC1, stronger effect = lower value 1 | locus YLR058C, strain SHM2 (second series), stronger effect = lower value 0.988 | locus YLR085C, strain ARP6, stronger effect = lower value 0.864 | locus YLR262C, strain YPT6, stronger effect = lower value 0.99 | locus YML094W, strain GIM5, stronger effect = lower value 0.913 | locus YMR219W, strain ESC1, stronger effect = lower value 1 | locus YMR263W, strain SAP30, stronger effect = lower value 0.949 | locus YMR307W, strain GAS1, stronger effect = lower value 0.814 | locus YNL153C, strain GIM3, stronger effect = lower value 0.973 | locus YNL298W, strain CLA4 (second series), stronger effect = lower value 0.956 | locus YNL322C, strain KRE1, stronger effect = lower value 1.01 | locus YNR030W, strain Alg12, stronger effect = lower value 0.939 | locus YOL006C, strain TOP1, stronger effect = lower value 0.945 | locus YPL055C, strain LGE1, stronger effect = lower value 0.88 | locus YPL241C, strain CIN2, stronger effect = lower value 0.908 | locus YPR135W, strain CTF4, stronger effect = lower value 0.872

From PubChem BioAssay AID1159580 (chemical genetic matrix, 2015)
